What was measured:
Assay in all cases: DAPPL (digital affinity profiling via proximity ligation, sequencing); 10 mM Tris-HCl pH 7.5, 50 mM NaCl, 1 mM DTT, 4% glycerol, room temperature, 30 min; GST-TFs on glutathione beads, 16-mer random dsDNA library, 0.1% formaldehyde crosslink after washing; high values mean tight binding
Details in all cases: protein: recombinant; tags: N-terminal GST; dsDNA, one strand shown
[1] = target: T1, ERF (Homo sapiens, UniProt P50548 1-548)
T1 sequence: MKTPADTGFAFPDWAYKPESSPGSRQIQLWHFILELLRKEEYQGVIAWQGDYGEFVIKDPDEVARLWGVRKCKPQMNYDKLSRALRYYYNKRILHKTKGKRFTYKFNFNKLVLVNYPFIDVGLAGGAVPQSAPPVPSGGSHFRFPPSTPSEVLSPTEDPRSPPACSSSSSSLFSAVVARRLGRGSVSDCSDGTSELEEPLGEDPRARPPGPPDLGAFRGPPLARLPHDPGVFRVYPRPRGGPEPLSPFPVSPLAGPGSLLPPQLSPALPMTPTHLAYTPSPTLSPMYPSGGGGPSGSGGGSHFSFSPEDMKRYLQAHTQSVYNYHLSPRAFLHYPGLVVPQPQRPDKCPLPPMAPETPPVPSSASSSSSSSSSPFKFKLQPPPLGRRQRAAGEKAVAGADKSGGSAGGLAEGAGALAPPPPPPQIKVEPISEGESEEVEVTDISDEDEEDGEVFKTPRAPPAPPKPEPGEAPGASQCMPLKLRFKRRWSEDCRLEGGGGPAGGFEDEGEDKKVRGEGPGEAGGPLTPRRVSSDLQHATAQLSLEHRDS
Procedure, shortened: (§1)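 GST fusions of human transcription factors were expressed in yeast and captured with glutathione beads. Once given DNA barcodes and pooled alongside a tag-only sample, they were incubated for 30 min at room temperature with 200 nmole of a random double-stranded 16-mer DNA library in Tris/NaCl/DTT/glycerol buffer, then washed, crosslinked (0.1% formaldehyde), proximity-ligated, PCR-amplified and sequenced on an Illumina NextSeq500. The binding signal of each hexamer is its read frequency for a factor divided by its frequency for the tag-only sample.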

[2] = target: T2, ETV3L (Homo sapiens, UniProt Q6ZN32 1-361)
T2 sequence: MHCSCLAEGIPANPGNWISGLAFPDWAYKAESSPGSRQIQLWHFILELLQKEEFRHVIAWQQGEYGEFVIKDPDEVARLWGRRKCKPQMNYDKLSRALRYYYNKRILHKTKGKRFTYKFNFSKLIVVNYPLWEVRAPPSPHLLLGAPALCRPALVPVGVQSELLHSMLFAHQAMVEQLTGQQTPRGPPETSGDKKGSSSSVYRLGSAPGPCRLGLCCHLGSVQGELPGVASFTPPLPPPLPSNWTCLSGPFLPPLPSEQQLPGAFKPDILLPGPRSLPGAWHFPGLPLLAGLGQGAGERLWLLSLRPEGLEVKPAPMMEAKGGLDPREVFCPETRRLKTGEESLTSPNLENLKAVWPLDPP
Procedure, shortened: as §1

[3] = target: T3, ETS2 (Homo sapiens, UniProt P15036 1-469)
T3 sequence: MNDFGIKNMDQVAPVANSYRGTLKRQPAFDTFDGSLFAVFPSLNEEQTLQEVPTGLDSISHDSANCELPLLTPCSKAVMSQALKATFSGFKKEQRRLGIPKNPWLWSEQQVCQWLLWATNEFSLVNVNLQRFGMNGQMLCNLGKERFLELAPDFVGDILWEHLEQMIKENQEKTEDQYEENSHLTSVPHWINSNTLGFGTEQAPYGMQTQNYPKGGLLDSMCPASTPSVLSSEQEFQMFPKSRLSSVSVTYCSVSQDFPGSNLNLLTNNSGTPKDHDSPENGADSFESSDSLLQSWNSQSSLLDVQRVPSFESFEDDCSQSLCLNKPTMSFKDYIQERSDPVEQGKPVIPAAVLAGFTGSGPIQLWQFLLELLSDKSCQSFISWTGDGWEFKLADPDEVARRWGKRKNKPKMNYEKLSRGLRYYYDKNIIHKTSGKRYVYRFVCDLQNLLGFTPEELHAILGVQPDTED
Procedure, shortened: as §1

[4] = target: T4, SPDEF (Homo sapiens, UniProt O95238 1-335)
T4 sequence: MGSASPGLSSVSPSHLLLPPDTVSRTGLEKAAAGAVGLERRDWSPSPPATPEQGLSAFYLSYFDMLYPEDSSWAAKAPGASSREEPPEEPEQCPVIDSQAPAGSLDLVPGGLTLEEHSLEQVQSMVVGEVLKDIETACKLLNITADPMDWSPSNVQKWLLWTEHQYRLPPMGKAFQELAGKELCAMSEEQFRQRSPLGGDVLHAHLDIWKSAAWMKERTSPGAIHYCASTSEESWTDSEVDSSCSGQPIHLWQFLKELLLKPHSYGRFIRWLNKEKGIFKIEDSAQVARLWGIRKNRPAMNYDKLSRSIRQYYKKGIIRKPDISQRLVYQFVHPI
Procedure, shortened: as §1

[5] = target: T5, ETV7 (Homo sapiens, UniProt Q9Y603 1-341)
T5 sequence: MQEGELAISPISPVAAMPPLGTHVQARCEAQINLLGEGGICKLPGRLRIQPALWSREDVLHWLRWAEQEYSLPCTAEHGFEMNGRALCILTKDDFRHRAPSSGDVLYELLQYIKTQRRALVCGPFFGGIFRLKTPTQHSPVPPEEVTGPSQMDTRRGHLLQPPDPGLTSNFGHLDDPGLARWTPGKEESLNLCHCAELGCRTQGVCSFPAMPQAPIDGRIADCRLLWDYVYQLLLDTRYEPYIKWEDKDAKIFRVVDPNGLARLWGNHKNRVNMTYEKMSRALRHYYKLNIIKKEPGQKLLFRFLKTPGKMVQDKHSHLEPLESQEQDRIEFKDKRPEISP
Procedure, shortened: as §1

[6] = target: T6, ELF5 (Homo sapiens, UniProt Q9UKW6-2 1-255)
T6 sequence: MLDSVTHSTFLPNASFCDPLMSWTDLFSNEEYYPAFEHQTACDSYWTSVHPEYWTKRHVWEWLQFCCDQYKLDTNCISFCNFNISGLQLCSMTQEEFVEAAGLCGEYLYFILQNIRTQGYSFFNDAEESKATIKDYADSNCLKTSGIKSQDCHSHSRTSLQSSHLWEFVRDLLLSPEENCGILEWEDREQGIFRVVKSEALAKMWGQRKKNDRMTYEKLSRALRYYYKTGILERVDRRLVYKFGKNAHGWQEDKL
Procedure, shortened: as §1

[7] = target: T7, ETV3 (Homo sapiens, UniProt P41162-2 1-143)
T7 sequence: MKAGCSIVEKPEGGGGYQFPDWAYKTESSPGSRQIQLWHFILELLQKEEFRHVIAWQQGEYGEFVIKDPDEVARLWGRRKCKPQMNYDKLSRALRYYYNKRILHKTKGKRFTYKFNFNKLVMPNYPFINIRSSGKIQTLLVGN
Procedure, shortened: as §1

[8] = target: ETV6 (Homo sapiens, UniProt P41212 1-452)
ETV6, sequence (P41212 whole entry): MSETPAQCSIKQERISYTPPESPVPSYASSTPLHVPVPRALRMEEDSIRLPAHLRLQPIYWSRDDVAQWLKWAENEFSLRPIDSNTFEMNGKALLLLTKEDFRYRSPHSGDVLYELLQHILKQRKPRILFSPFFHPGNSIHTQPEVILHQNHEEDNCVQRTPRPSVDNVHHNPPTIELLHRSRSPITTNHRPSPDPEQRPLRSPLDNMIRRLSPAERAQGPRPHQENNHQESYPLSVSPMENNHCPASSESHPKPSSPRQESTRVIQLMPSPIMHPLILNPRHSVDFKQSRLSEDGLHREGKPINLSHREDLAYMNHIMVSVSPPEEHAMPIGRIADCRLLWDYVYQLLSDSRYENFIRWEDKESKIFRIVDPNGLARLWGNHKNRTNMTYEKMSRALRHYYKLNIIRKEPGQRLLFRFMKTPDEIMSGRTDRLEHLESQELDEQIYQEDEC
Procedure, shortened: as §1

Sequence	binding signal [1]	binding signal [2]	binding signal [3]	binding signal [4]	binding signal [5]	binding signal [6]	binding signal [7]	binding signal [8]
CCAACT	1.13 fold enrichment (6-mer frequency, TF over GST control)	1.21 fold enrichment (6-mer frequency, TF over GST control)	1.24 fold enrichment (6-mer frequency, TF over GST control)	1.27 fold enrichment (6-mer frequency, TF over GST control)	1.2 fold enrichment (6-mer frequency, TF over GST control)	1.17 fold enrichment (6-mer frequency, TF over GST control)	1.17 fold enrichment (6-mer frequency, TF over GST control)	1.18 fold enrichment (6-mer frequency, TF over GST control)
CTGCGA	1.22 fold enrichment (6-mer frequency, TF over GST control)	1.4 fold enrichment (6-mer frequency, TF over GST control)	1.29 fold enrichment (6-mer frequency, TF over GST control)	1.37 fold enrichment (6-mer frequency, TF over GST control)	1.26 fold enrichment (6-mer frequency, TF over GST control)	1.28 fold enrichment (6-mer frequency, TF over GST control)	1.32 fold enrichment (6-mer frequency, TF over GST control)	1.29 fold enrichment (6-mer frequency, TF over GST control)
TATATT	1.43 fold enrichment (6-mer frequency, TF over GST control)	1.5 fold enrichment (6-mer frequency, TF over GST control)	1.31 fold enrichment (6-mer frequency, TF over GST control)	1.32 fold enrichment (6-mer frequency, TF over GST control)	1.4 fold enrichment (6-mer frequency, TF over GST control)	1.35 fold enrichment (6-mer frequency, TF over GST control)	1.44 fold enrichment (6-mer frequency, TF over GST control)	1.37 fold enrichment (6-mer frequency, TF over GST control)
CCTCCC	1.59 fold enrichment (6-mer frequency, TF over GST control)	1.49 fold enrichment (6-mer frequency, TF over GST control)	1.58 fold enrichment (6-mer frequency, TF over GST control)	1.38 fold enrichment (6-mer frequency, TF over GST control)	1.44 fold enrichment (6-mer frequency, TF over GST control)	1.49 fold enrichment (6-mer frequency, TF over GST control)	1.43 fold enrichment (6-mer frequency, TF over GST control)	1.44 fold enrichment (6-mer frequency, TF over GST control)
GTAATA	1.12 fold enrichment (6-mer frequency, TF over GST control)	1.16 fold enrichment (6-mer frequency, TF over GST control)	1.11 fold enrichment (6-mer frequency, TF over GST control)	1.16 fold enrichment (6-mer frequency, TF over GST control)	1.29 fold enrichment (6-mer frequency, TF over GST control)	1.2 fold enrichment (6-mer frequency, TF over GST control)	1.06 fold enrichment (6-mer frequency, TF over GST control)	1.16 fold enrichment (6-mer frequency, TF over GST control)
CCGCCT	1.35 fold enrichment (6-mer frequency, TF over GST control)	1.49 fold enrichment (6-mer frequency, TF over GST control)	1.41 fold enrichment (6-mer frequency, TF over GST control)	1.75 fold enrichment (6-mer frequency, TF over GST control)	1.52 fold enrichment (6-mer frequency, TF over GST control)	1.84 fold enrichment (6-mer frequency, TF over GST control)	1.64 fold enrichment (6-mer frequency, TF over GST control)	1.64 fold enrichment (6-mer frequency, TF over GST control)
CAATAT	1.28 fold enrichment (6-mer frequency, TF over GST control)	1.26 fold enrichment (6-mer frequency, TF over GST control)	1.28 fold enrichment (6-mer frequency, TF over GST control)	1.34 fold enrichment (6-mer frequency, TF over GST control)	1.27 fold enrichment (6-mer frequency, TF over GST control)	1.2 fold enrichment (6-mer frequency, TF over GST control)	1.33 fold enrichment (6-mer frequency, TF over GST control)	1.23 fold enrichment (6-mer frequency, TF over GST control)
